SMN2 splice up – qHTS Assay for Enhancers of SMN2 Splice Variant Expression | HEK293 SMN2-luciferase splicing reporter, luminescence, 30-36 h | Potency, µM (titrated, usually from 46.1 µM), actives largely listed as activators | 2.8% of 210,000 active | AID 1458, 2008; note: nearly all actives have a fitted effect of over 55% in size
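qHTS luciferase splicing reporter: luminescence rises when SMN2 exon 7 is included in transfected HEK293 cells. Compound exposure lasted 30-36 h at 37C, with 4.5 mM final sodium butyrate as control, followed by a ONE-Glo read.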
Luc counter – Counterscreen for Luciferase (Kinase-Glo TM) Inhibition | Luciferin 4-monooxygenase (Photuris pensylvanica), Q27757 | Kinase-Glo luciferase, ATP luminescence, 8 min | Potency, µM (highest dose often 38.3 µM), usual class: inhibitors | 0.28% of 200,000 active; note: nearly all actives have a fitted effect of over 60% in size
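Inhibition of Kinase-Glo luciferase light generation was assessed at 10 uM ATP in pH 7.2 imidazole buffer, with luminescence measured after eight minutes at ambient temperature.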
ELG1 genotoxic – qHTS screen for small molecules that induce genotoxicity in human embryonic kidney (HEK293T) cells expressing luciferase-tagged ELG1. AID 504466, 2011. 1.3% of 330,000 active. HEK293T ELG1-luciferase reporter, luminescence, 16 h. Potency, µM (series often up to 46 µM), most hits filed as activators; note: nearly all actives have a fitted effect of over 60% in size
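HEK293T cells expressing luciferase-tagged ELG1 were treated with compound or DMSO for 16 hr at 37°C. Luciferase activity was then read after 30 min with ONE-Glo at room temperature; rising signal flags genetic stress.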
FLuc modulator – qHTS profiling assay for firefly luciferase inhibitor/activator using purifed enzyme and Km concentrations of substrates (counterscreen for miR-21 project); purified FLuc, Km substrates, luminescence inhibition; 6.9% of 360,000 active; Potency, µM (top dose mostly 57.5 µM), most hits filed as inhibitors; Luciferin 4-monooxygenase (Photinus pyralis), P08659; note: nearly all actives have a fitted effect of over 55% in size
Target sequence (P08659 whole entry, looked up): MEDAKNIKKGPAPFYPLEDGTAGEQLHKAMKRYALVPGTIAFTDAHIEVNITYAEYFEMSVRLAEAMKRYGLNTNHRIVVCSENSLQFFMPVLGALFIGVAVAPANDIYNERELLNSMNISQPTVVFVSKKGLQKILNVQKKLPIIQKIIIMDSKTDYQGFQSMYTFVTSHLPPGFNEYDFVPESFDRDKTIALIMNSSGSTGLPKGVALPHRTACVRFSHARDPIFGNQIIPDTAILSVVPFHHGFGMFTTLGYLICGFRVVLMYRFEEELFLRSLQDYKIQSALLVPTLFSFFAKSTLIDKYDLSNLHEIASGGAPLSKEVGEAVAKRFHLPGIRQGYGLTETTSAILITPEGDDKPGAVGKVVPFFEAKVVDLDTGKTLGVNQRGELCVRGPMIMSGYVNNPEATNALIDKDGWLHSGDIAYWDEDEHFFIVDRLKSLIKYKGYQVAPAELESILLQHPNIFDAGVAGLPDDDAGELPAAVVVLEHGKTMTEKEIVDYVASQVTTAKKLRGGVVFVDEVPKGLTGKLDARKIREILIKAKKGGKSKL
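Purified P. pyralis luciferase, 10 nM final, with Km-level 10 uM D-luciferin and 10 uM ATP in 50 mM Tris acetate pH 7.5, 10 mM Mg acetate, 0.01% Tween-20, 0.05% BSA; 6-point qHTS titration about 60 µM downward; luminescence read.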
Rab9 prom act – qHTS Assay for Rab9 Promoter Activators; AID 485297, 2010; Huh7 Rab9 promoter-luciferase reporter, luminescence, 24 h; Potency, µM (series often up to 9.22 µM), hits mostly activators; 2.8% of 320,000 active; note: nearly all actives have a fitted effect of over 60% in size
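Huh7 cells stably carrying Rab9 promoter–luciferase reporter, plated 1500 cells/well, compound added after 2 h and incubated 24 h at 37 °C; luciferase luminescence then read after 10 min with detection reagent.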
NPC1 prom act – qHTS Assay for NPC1 Promoter Activators; Huh7 NPC1 promoter luciferase reporter, 24 h; Potency, µM (highest dose often 9.22 µM), hits mostly activators; 2.4% of 320,000 active; note: nearly all actives have a fitted effect of over 60% in size
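Huh7 reporter cells (NPC1 promoter driving luciferase) are dosed with compound for 24 h at 37 °C, 5% CO2; luciferase detection reagent is then added and luminescence measured after 10 min at ambient temperature.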
Numbers stand for hits; - = inactive; ? = inconclusive; . = not tested or not shown; [ ] = remark or other dose. Most compounds without a hit are left out; they make up all but 7.3% or so of the library. Calls come from the whole dose curve; as a rule, active = well fitted curve in the direction sought with a large enough effect; inconclusive = small, poorly fitted or top-dose-only effect, or another doubt; inactive = no such curve, though single readings can be large; an effect the other way counts as inactive or inconclusive.

SMILES	SMN2 splice up	Luc counter	ELG1 genotoxic	FLuc modulator	Rab9 prom act	NPC1 prom act
COC(=O)CN1C(=O)C(C)(C)c2cc(S(=O)(=O)NCc3ccc(Cl)cc3)ccc21	.	.	.	-	.	.
CNC(=O)C(=O)Nc1nc(C23CC4CC(CC(C4)C2)C3)cs1	.	-	-	-	3.2µM	?
CCC(=O)OCc1cnc(C)c2oc(=O)c(C(=O)Nc3ccccc3C(F)(F)F)cc12	.	.	.	-	.	.
O=c1c2oc3ccccc3c2n(Cc2ccccc2Cl)c(=O)n1Cc1ccco1	.	.	.	-	.	.
CCCCOC(=O)c1sc2nc(C)cc(C)c2c1N	.	.	?	10.7µM	2.82µM	3.55µM
COc1ccc(OCc2cc(C(=O)N(C)C(C)c3ccon3)no2)c(Cl)c1 (stereo not given)	.	.	?	13µM	2.5µM	?
COc1ccc(NC(=O)c2cc(C3CC3)on2)c(OC)c1	20µM	-	18µM	?	?	?
Fc1cccc(Cn2ccc(-c3ccc4c(c3)OCO4)n2)c1	?	-	-	21µM	-	-
Cc1ccc(Cn2c(=O)c3cccnc3n(CC(=O)Nc3cc(Cl)ccc3C)c2=O)cc1	-	.	.	-	.	.
CC(C)(C)C(=O)CSc1nc2ncc(Br)cc2[nH]1	.	.	-	19µM	-	-
CC(C)CCn1c(=O)c2sccc2n2c(CCCC(=O)NCCc3ccccc3)nnc12	.	.	.	-	.	.
Cc1ccc(C(=O)Nc2cccc(-c3ccc(N4CCOCC4)nn3)c2)cc1	.	.	-	1.35µM	3.55µM	2.51µM
CC1=C(c2ccc(C)c(C)c2)S(=O)(=O)N(Cc2ccc(C(=O)Nc3cc(F)ccc3F)cc2)C1=O	.	.	.	-	.	.
O=C1CC(/C=C/c2ccc(Cl)cc2)=Nc2ccccc2N1	.	-	?	4.3µM	1.3µM	2.2µM
O=C(Nc1ccc2c(c1)oc1ccccc12)c1ccncc1	-	-	-	-	-	-
CCOc1ccc(NC(=O)c2ccccn2)cc1	0.79µM	13µM	?	0.48µM	0.13µM	?
O=C(CSc1ccc(-c2ccccn2)nn1)Nc1cccc(F)c1	.	.	?	13.5µM	-	-
CC(C)CS(=O)(=O)c1oc(-c2ccc(F)cc2)nc1S(=O)(=O)c1ccccc1	-	.	.	-	.	.
CCNC(=S)NNC(=O)c1cc(C2CC2)nc2ccccc12	-	-	-	12µM	-	-
Cc1ccnc(NC(=O)CNC(=O)c2ccc(C)s2)c1	.	.	?	?	-	-
CC(=O)CCOC1CCCCO1 (stereo not given)	-	-	.	.	.	.
COc1ccc(/C=C/C(=O)NNC(=O)c2ccncc2)c(OC)c1	.	.	-	13µM	-	-
COc1cc2c(cc1OC)C(c1ccc(F)cc1)N(c1ccccc1)C(=O)C2 (stereo not given)	-	.	.	-	.	.
COc1ccc(C2Nc3ccccc3C(=O)N2c2ccccc2)cc1CN1CCOCC1 (stereo not given)	-	-	-	-	-	-
CN1CCN(c2ccc(NC(=O)c3cccc(OCc4ccccc4)c3)cc2)CC1	-	-	-	7.6µM	-	-
SMILES	SMN2 splice up	Luc counter	ELG1 genotoxic	FLuc modulator	Rab9 prom act	NPC1 prom act
COc1ccc(-c2nc3sc(CCNC(=O)c4cccc(C(F)(F)F)c4)c(C)n3n2)cc1	.	.	.	6.7µM	.	.
O=C(Nc1ccc(OC(F)(F)F)cc1)c1noc2c1CCCC2	8.9µM	.	.	?	.	.
CN(C)C=NC(=O)c1cc(C(=O)c2ccccc2Cl)c[nH]1	-	-	-	-	-	-
O=C(COC(=O)Cn1cnc2ccccc21)Nc1ccc2c(c1)C(=O)c1ccccc1C2=O	-	-	12µM	?	?	?
COc1ccc(-c2nc3cc(C(C)C)ccc3o2)cc1NC(=O)COc1ccc(C)cc1C	-	.	.	-	.	.
COc1ccc(OC)c(NC(=O)c2cn(CC(C)C)c(=O)c3cc(OC)c(OC)cc23)c1	-	.	.	-	.	.
O=C(COC(=O)CNC(=O)C1CCCCC1)Nc1ccc2c(c1)OCCO2	-	-	-	19µM	-	-
CC(=O)c1ccc(NC(=O)c2sc(-n3nc(C)c(Cc4ccccc4)c3C)nc2C)cc1	.	.	.	-	.	.
COc1cc(NC(=O)C2CCCCC2)c2ncccc2c1	-	-	-	15µM	-	-
O=S(=O)(Nc1ccc2oc(-c3ccccc3)nc2c1)c1ccccc1	-	-	-	?	-	-
Cc1ccc(C(=O)Cn2cnc3ccccc3c2=O)cc1C	?	-	.	19µM	.	.
Cn1cc(-c2cc3n(n2)CCC(=O)N3CC(=O)NCc2ccc(Cl)cc2)c2ccccc21	.	.	.	-	.	.
CC(C(=O)NCc1ccccc1F)n1ccc2cc(S(=O)(=O)N3CCCC3)ccc21 (stereo not given)	.	.	.	-	.	.
O=C(Nc1ccc(F)c(Cl)c1)C1Cc2ccccc2CN1S(=O)(=O)c1ccc(F)cc1 (stereo not given)	-	.	.	-	.	.
Cc1ccc(Nc2nnc(SCc3cc(=O)n4ccsc4n3)s2)c(C)c1	-	-	-	-	-	-
Cc1ccc(Cl)cc1N	-	.	.	.	.	.
COc1ccc(-c2nc(C#N)c(N3CCC(C(N)=O)CC3)o2)cc1	-	-	-	-	-	-
Cc1ccc(NC(=O)C2CCN(c3nc4ccccc4[nH]3)CC2)c(C)c1	.	.	.	-	.	.
O=C(Nc1ccc2c(c1)OCCO2)c1ccco1	10µM	-	3.66µM	8.49µM	2.24µM	2µM
CCOC(=O)c1c(NC(C)=O)c2c3c(sc2n1Cc1nc(-c2ccccc2OCC)oc1C)CCCC3	-	.	.	-	.	.
O=C(CSc1nnc(-c2csc3c2CCCC3)o1)Nc1ccccc1	1.78µM	-	0.581µM	-	0.562µM	?
Nc1c(C(=O)c2ccccc2)sc2snc(SCC(=O)c3ccccc3)c12	-	-	-	7.6µM	-	-
CCN(CC)S(=O)(=O)c1cccc(NC(=O)c2cc3ccccc3o2)c1	-	-	-	12µM	-	-
COc1cccc(NC(=O)Cn2c(=O)c3cccn3c3ccc(F)cc32)c1	.	.	.	-	.	.
Cc1ccc(NC(=O)C(=O)c2c[nH]c3ccccc23)cc1	.	.	?	1.5µM	0.79µM	0.63µM
SMILES	SMN2 splice up	Luc counter	ELG1 genotoxic	FLuc modulator	Rab9 prom act	NPC1 prom act
O=C(Nc1cccc(-c2nc3cc(Cl)ccc3o2)c1)c1cc([N+](=O)[O-])ccc1N1CCOCC1	-	.	.	-	.	.
CCCc1nnc(NC(=O)Cc2coc3ccc(C)cc23)s1	-	.	.	-	.	.
Clc1cccc(N2CCN(c3ncnc4c3nc3n4CCCC3)CC2)c1	?	.	.	19µM	.	.
Oc1ccc(/C=N/NC(=S)Nc2cccnc2)c(O)c1	-	-	?	21.3µM	-	-
COc1ccc(-c2cccc(NS(=O)(=O)c3cc(C)ccc3OC)c2)nn1	.	.	.	-	.	.
CC(C)(C)C1CCC(OC(=O)CN2CCCCC2)CC1 (stereo not given)	.	.	-	19µM	-	-

Bioassay records deposited in PubChem by National Center for Advancing Translational Sciences (NCATS).
